Test results: ChEMBL document CHEMBL3988442, “University of Dundee, Small-Polar-MMV Screening Library” (2021)
The campaign covered roughly 48,000 compounds. About 13,000 (27%) showed an effect of 50% or more. Some of the results follow.

test system: Wolbachia pipientis; assay: Anti-Wolbachia Cell-Based Screen; type: functional; design: scale not given: in the data most compounds retested in dose-response had high values; conditions: 5 µM

In order of falling “Percent Effect” value:
1. Cc1ccc([C@]2(O)CC[C@H]3CN(Cc4ccncc4)C[C@H]32)nc1  139.7%
2. Cc1ccc([C@]2(O)CC[C@H]3CN(Cc4cccnc4)C[C@H]32)nc1  129.8%
3. CCn1ccnc1CN1CCCN(C(=O)Cc2ccccc2C)CC1  129.6%
4. CC(C)(C)CC(=O)N1C[C@H]2CCN[C@H]2C1  123.1%
5. CCn1ccnc1CN1CCCN(C(=O)Cc2csc(C)n2)CC1  120.7%
6. Cc1ccc(CC(=O)N2CCCN(Cc3nccn3C)CC2)cn1  118.2%
7. CCn1ccnc1CN1CCCN(C(=O)Cc2ccc(F)cc2)CC1  115.9%
8. Cc1noc(C)c1CN1CC[C@H]2[C@H]1CCN2CC1CCOCC1.O=C(O)C(F)(F)F.O=C(O)C(F)(F)F  115.6%
9. O=C(CC1CC1)N1C[C@H]2CCN[C@H]2C1  112.4%
10. CCn1ccnc1CN1CCCN(C(=O)Cc2ccc(C)cc2)CC1  110.8%
11. CC(C)CCC(=O)N1C[C@H]2CCN[C@H]2C1  107.3%
12. COCCN1CC[C@]2(CN(Cc3cccnc3)C[C@H]2C)C1=O.O=C(O)C(F)(F)F.O=C(O)C(F)(F)F  106.1%
13. CN(C)CCOCc1cncc2c1CCN(C1CCOC1)C2.O=C(O)C(F)(F)F.O=C(O)C(F)(F)F.O=C(O)C(F)(F)F (configuration not stated)  106.1%
14. C[C@@H]1CN(Cc2cccnc2)C[C@]1(C)O  104.9%
15. COCCN1C(=O)CC[C@@H]2[C@@H]1CCN2Cc1c(C)noc1C.O=C(O)C(F)(F)F  103.6%
16. COCCn1cncc1Cn1ncc2ccccc2c1=O  103.5%
17. CNC(=O)[C@H]1C[C@@H]2CCN(Cc3ccncc3)C[C@H]2O1.O=C(O)C(F)(F)F.O=C(O)C(F)(F)F  103.5%
18. Cl.Cl.Cn1cc(C(=O)NCc2cncc3c2CCNC3)cn1  102.3%
19. CCn1ccnc1CN1CCCN(C(=O)Cc2ccc(C)s2)CC1  99.83%
20. COCCNC(=O)[C@H]1C[C@@H]2CCN(Cc3ccncc3)C[C@H]2O1.O=C(O)C(F)(F)F.O=C(O)C(F)(F)F  99.07%
21. CCS(=O)(=O)N1CCc2ccc(NC(=O)Nc3cccc(C#N)c3)cc21  97.92%
22. CCS(=O)(=O)N1CCc2c(COCCN(C)C)cncc2C1.O=C(O)C(F)(F)F.O=C(O)C(F)(F)F  97.71%
23. O=c1c2ccccc2cnn1Cc1cncn1C1CC1  94.68%
24. NC(=O)c1cnn2c1NCC(CNCC1(c3ccccc3)CCC1)C2 (configuration not stated)  92.2%
25. O=C(CC(F)(F)F)N1C[C@H]2CCN[C@H]2C1  92.17%
26. Cc1cc(C(=O)NCC(=O)N2CCOCC2)nn1C(C)(C)C  90.04%
27. CCn1cncc1Cn1ncc2ccccc2c1=O  88.95%
28. CN1CCc2c(CNC(=O)c3nccn3C)cncc2C1.Cl.Cl.Cl  16.49%
29. O=C(c1ccc(C2CCCN2)s1)N1CCN2CCC1CC2 (configuration not stated)  11.12%
30. O=C(O)C(F)(F)F.O=C(O)C(F)(F)F.O=C([C@H]1CN(Cc2ccncc2)C[C@H]2OCC[C@@H]12)N1CCCCO1  11.08%
31. O=C(C1CCOCC1)N1C[C@H]2CC[C@@H]1CN(Cc1ccncc1)C2  9.375%
32. Oc1cccc(CN2C[C@H]3CC[C@@H]2CN(Cc2cccnc2)C3)c1  8.491%
33. CC[C@H]1CN2CC[C@H]1C[C@@H]2CNCc1cccc(C#N)c1  6.24%
34. CCn1cc(CN2CCCN(C(=O)Cc3ccc(C)nc3)CC2)cn1  6.063%
35. CCOC[C@H]1CC[C@H]2[C@H](CCN2Cc2c(C)noc2C)O1.O=C(O)C(F)(F)F  4.615%
36. CCOC[C@@H]1CC[C@H]2[C@H](CCN2Cc2c(C)noc2C)O1.O=C(O)C(F)(F)F  3.079%
37. CNc1nc(C(=O)N2C[C@@H]3CCN(C)[C@@H]3C2)cs1  2.53%
38. CN(C)CCN(Cc1ccco1)C(=O)Cc1cn2ccsc2n1  1.866%
39. O=C(NCCc1ccncc1)[C@H]1CC[C@@H]2[C@@H](CCN2CC2CC2)O1.O=C(O)C(F)(F)F.O=C(O)C(F)(F)F  1.654%
40. CC[C@H]1CN2CC[C@H]1C[C@@H]2CNC(=O)Nc1cccc(C#N)c1  1.181%
41. O=C1CO[C@H]2CN(Cc3cccnc3)C[C@H]2N1  0.8904%
42. CCCS(=O)(=O)N1CCc2c(COCC)cncc2C1.O=C(O)C(F)(F)F  0.2019%
43. O=C(Cc1ccccc1)N1CCN(Cc2noc(C3CC3)n2)CC1  0.1776%
44. COc1cccc2c(=O)n(C3CCCNC3)cnc12 (configuration not stated)  -0.6392%
45. Cc1noc(C)c1CN1CC[C@@H]2O[C@@H](COCC3CC3)CC[C@@H]21.O=C(O)C(F)(F)F  -0.7071%
46. COc1ccc(C(=O)C2CCCN(CCCn3cccn3)C2)c(OC)c1 (configuration not stated)  -1.04%
47. NC(=O)CN1CCCN(C(=O)Cc2ccc3ccccc3c2)CC1  -1.177%
48. Cc1nc(CC(=O)N2CCN(Cc3ccc(C#N)cc3)CC2)cs1  -1.564%
49. NC(=O)CN1CCCN(C(=O)Cc2ccc(F)c(Br)c2)CC1  -2.154%
50. CCn1ccnc1CN1CCCN(C(=O)Cc2ccc(C)nc2)CC1  -2.19%
51. CNCCc1nc2cc(F)ccc2[nH]1.Cl.Cl  -2.58%
52. CCN1CCN(C(=O)Cc2ccc(S(=O)(=O)C(F)F)cc2)CC1  -2.606%
53. Cc1[nH]c2c(F)cccc2c1CC(=O)N1CCN(C2CCSCC2)CC1  -2.752%
54. COC(=O)N1C[C@H]2CC[C@@H]1CN(Cc1ccncc1)C2  -3.604%
55. CCc1nc(CN2CCCN(C(=O)Cc3cccs3)CC2)cs1  -3.679%
56. Cc1ncccc1OCC(=O)N1CCN[C@H]2CS(=O)(=O)C[C@H]21  -3.722%
57. Cc1noc(C)c1CN1CCO[C@H]2CN(CC3CC3)C[C@H]21.O=C(O)C(F)(F)F.O=C(O)C(F)(F)F  -4.425%
58. CCN(C)c1ncc2c(c1C(=O)O)CCN(C1CCOC1)C2.O=C(O)C(F)(F)F.O=C(O)C(F)(F)F (configuration not stated)  -4.446%
59. Cc1ncc2c(c1CNC(=O)C1(C)CC1)CCNC2  -5.654%
60. CC(Cc1cccc(Cl)c1)NC(=O)NCc1ncnn1C (configuration not stated)  -5.872%
61. CCCn1ncc(CN2CCCC(C(=O)c3ccc(SC)cc3)C2)c1C (configuration not stated)  -6.021%
62. CCc1noc(CN2CCN(C(=O)Cc3ccc(F)cc3)CC2)n1  -6.192%
63. N#Cc1cccnc1NCCNC(=O)N1CCN2CCCCC2C1 (configuration not stated)  -6.324%
64. COCC(=O)NC[C@H]1C[C@@H]2CCN1C[C@@H]2CN1CCc2ccccc21  -6.803%
65. CCn1cc(CN2CCCN(C(=O)Cc3cccs3)CC2)cn1  -6.845%
66. CC(C)C(=O)N1C[C@H]2CCCN[C@H]2C1.Cl  -7.068%
67. COCCN1CC[C@]2(CN(Cc3ccccn3)C[C@H]2C)C1=O.O=C(O)C(F)(F)F.O=C(O)C(F)(F)F  -7.652%
68. c1cnc(N2CC[C@@H]3[C@@H]2CCN3Cc2cccs2)nc1  -7.885%
69. Cl.Cl.O=C1NC2(CCNCC2)CC1c1ccncc1 (configuration not stated)  -8.002%
70. Cc1ncsc1CN1C[C@@H]2CN(Cc3cccnc3)CCO[C@@H]2C1  -8.283%
71. N#Cc1ccc(S(=O)(=O)NCCn2ccnc2)cc1Cl  -8.716%
72. COCCn1cncc1CN1CCC(C(C)=O)(c2ccccc2)CC1  -9.89%
73. CC(C)CNC(=O)N1C[C@@H]2CCCN[C@@H]2C1  -10.44%
74. O=C(NC1CCC1)[C@@H]1C[C@@H]2CCN(Cc3ccncc3)C[C@H]2O1.O=C(O)C(F)(F)F.O=C(O)C(F)(F)F  -10.63%
75. CC(C)OC(=O)N1C[C@H]2CC[C@@H]1CN(Cc1cccnc1)C2  -10.82%
76. Cc1cccc2cc(CN3CCCN4CCC[C@H]4C3)c(=O)[nH]c12  -11.16%
77. CC(C)NC(=O)N1CCOC2(CCCNC2)C1 (configuration not stated)  -11.25%
78. CC(C)COC(=O)N1CCC2(CCNC2)C1.Cl (configuration not stated)  -11.51%
79. Cc1ccc(S(=O)(=O)N2C[C@@H]3CCN[C@@H]3C2)cc1  -12.06%
80. CC(C)(C)CC(=O)N1C[C@@H]2C[C@H]1CN2.Cl  -16.89%
81. CCc1ocnc1C(=O)N1CCC2(CC1)OCC(C)O2 (configuration not stated)  -17.17%
82. CCCN1CCN(Cc2nccn2CC)C(C)C1 (configuration not stated)  -20.72%
83. C[C@@H]1CN(C2CCOC2)C[C@]12CCN(Cc1cccnc1)C2=O.O=C(O)C(F)(F)F.O=C(O)C(F)(F)F (some centres not stated)  -21.11%
84. CC(C)CNC(=O)N1C[C@H]2CCN[C@H]2C1  -21.84%
85. CS(=O)(=O)N1CCC(Nc2ccc(C#N)c(C(F)(F)F)c2)CC1  -23.63%
86. CC(C)=CCN1C[C@H]2CC[C@@H]1CN(S(=O)(=O)c1cccnc1)C2  -24.05%
87. O=S(=O)(c1ccc(Cl)cc1)N1C[C@@H]2CCN[C@@H]2C1  -24.32%
88. COCC1CN(c2ccc(C#N)c(Cl)c2)CCO1 (configuration not stated)  -25.31%
89. CC(C)NC(=O)C1CCC2(CCNCC2)C1 (configuration not stated)  -35.43%
90. O=C(CC1CCCC1)N1C[C@@H]2C[C@H]1CN2  -37.69%
91. Cl.O=C1NC2(CCNCC2)CC1c1ccccc1 (configuration not stated)  -38.6%
92. O=S(=O)(c1ccccc1)N1C[C@@H]2CCN[C@@H]2C1  -39.01%
